Screens deposited in PubChem BioAssay by The Scripps Research Institute Molecular Screening Center.
MOR-DOR inv ag: inverse agonist of human OPRM1-OPRD1 heterodimerization. P35372+P41143. cell-based MOR-DOR heterodimer luminescence, inverse agonism. inhibition, % at 9.3 µM. 340,000 compounds, 0.21% hits. AID 504357; in the data active = inhibition above about 22%, passing the limit was not always enough;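 note: 0% = cells with DMSO and 100% = wells without cells with DMSO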
MOR-DOR ag: agonists of human mu-delta opioid receptor heterodimerization | activation, % at 9.3 µM | cells, OPRM1-OPRD1 heterodimerization, luminescence | P35372+P41143 | 340,000 compounds, 0.3% hits | AID 504326; in the data active = activation above about 18%;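 note: 0% = vehicle-treated cells and 100% = reference agonist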
HTR5A ag: HTR5A agonism, opioid heterodimer counter-screen. P47898. HTR5A agonist assay, luminescence, cell-based. activation, % at 9.3 µM. 340,000 compounds, 0.61% hits. AID 504692; in the data active = activation mostly above about 9.5%, no sharp cut-off; inactive = mostly below about 7.6%;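 note: 0% = cells with vehicle only and 100% = reference agonist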
Target sequence (P47898 whole entry, looked up): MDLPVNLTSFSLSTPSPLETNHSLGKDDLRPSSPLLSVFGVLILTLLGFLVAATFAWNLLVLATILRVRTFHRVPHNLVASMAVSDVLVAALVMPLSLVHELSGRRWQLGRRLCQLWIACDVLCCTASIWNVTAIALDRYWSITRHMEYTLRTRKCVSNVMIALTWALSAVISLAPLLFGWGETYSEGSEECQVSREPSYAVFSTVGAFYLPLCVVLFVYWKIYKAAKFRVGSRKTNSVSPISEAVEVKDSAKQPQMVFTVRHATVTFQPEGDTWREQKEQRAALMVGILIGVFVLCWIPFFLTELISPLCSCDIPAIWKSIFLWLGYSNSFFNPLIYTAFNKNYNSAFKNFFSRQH
HTR5A inv ag: counter-screen for OPRM1-OPRD1 inverse agonists: human HTR5A inverse agonism; P47898; HTR5A cell line, luminescence; inhibition, % at 9.3 µM; 340,000 compounds, 0.083% hits; in the data active = inhibition mostly above about 23%, no sharp cut-off; inactive = mostly below about 18%;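 note: 0% = cells with DMSO and 100% = no-cell wells with DMSO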
Starred values were filed as active, the others as inactive. In the library only some 1.1% were active in any assay of this set; here they are far more common.

SMILES	MOR-DOR inv ag	MOR-DOR ag	HTR5A ag	HTR5A inv ag
CCC1Nc2ncnc(N3CCCCC3)c2N(Cc2ccc(Cl)cc2)C1=O (stereo not drawn)	17.4	-3.0	-1.8	3.6
O/C(=C\c1nc2ccccc2nc1/C=C(\O)c1ccccc1)c1ccccc1	71.4*	-13.8	-8.7	4.1
CCn1nc(NC(=O)C(C)C)c2cc3cccc(C)c3nc21	-18.4	3.9	10.6*	-40.9
O=C(O)c1ccc(N=N/C(=N\Nc2ccc(C(=O)O)cc2)c2ccccc2)cc1	30.7*	-5.5	-3.2	35.3*
Nc1cc(=O)nc(SCC(=O)N(C2CCCCC2)C2CCCCC2)n1-c1ccccc1	-16.6	3.1	12.8*	-12.2
Cc1ccc(C(=O)N/C(=C/c2cccs2)C(=O)NCCc2c[nH]c3ccccc23)cc1	7.6	-1.4	14.2*	-24.1
Nc1nonc1C(=O)N/N=C/c1ccncc1	-2.1	0.4	10.9*	-26.9
Cc1nn(-c2ccccc2)c(C)c1NC(=O)COc1ccc2ccccc2c1	-8.1	1.5	10.3*	-13.5
CC12CC(NC(=O)N1c1cccc(C(=O)Nc3ncn[nH]3)c1)c1ccccc1O2 (stereo not drawn)	9.2	-1.6	1.9	3.6
CCCNC(=O)Cc1c(OC)ccc2cc(Br)ccc12	-17.8	3.1	13.4*	-45.7
C=C(C)Cn1c(SCC)nc2ccccc2c1=O	-33.4	5.8	11.6*	6.6
Cc1cc(NC(=O)COc2ccc3oc4ccccc4c3c2)no1	-18.0	4.3	7.4	-21.4
COC(=O)CN1CC(=O)N(c2ccccc2)C1=S	1.2	-0.2	1.1	-3.0
O=C(Nc1cccc(-c2cnc3ccccc3n2)c1)c1cccc(NC(=O)c2ccco2)c1	-265.4	51.1*	13.8*	-53.0
CN1CCN(S(=O)(=O)c2cccc(C(=O)NCCC3=CCCCC3)c2)CC1	2.2	-0.3	6.4	-17.6
Cc1ccc(S(=O)(=O)c2nc(S(C)(=O)=O)sc2N2CCOCC2)cc1	8.3	-1.6	1.0	-0.7
Cc1c(/C=N\NC(=O)c2csc3ccccc23)cnn1C	3.1	-0.6	10.7*	-49.7
CC(=O)n1cc(N(C(=O)CCl)c2ccc(C)cc2)c2ccccc21	-339.0	66.2*	54.5*	4.3
COc1ccc(C2=NN(C(=O)CCC(=O)O)C(c3ccc([N+](=O)[O-])cc3)C2)cc1 (stereo not drawn)	9.2	-1.8	-3.1	11.7
CC(C)(C)C1CCc2sc(C(=O)NNC(=O)CCl)cc2C1 (stereo not drawn)	-196.6	38.3*	57.0*	-163.2
Cc1ccccc1S(=O)(=O)Cc1ccc(C(=O)NCCCN2CCN(C)CC2)o1	0.5	-0.1	-7.2	18.4
Cc1csc(=Nc2c(C)n(C)n(-c3ccccc3)c2=O)n1-c1ccccc1	-3.1	0.6	3.6	2.7
COc1ccc2nc(C)cc(N/N=C/c3cccc(OC)c3O)c2c1	-19.8	4.0	2.0	-7.5
COc1ccc(NCC(O)COc2ccc(C(C)(C)C)cc2)cc1 (stereo not drawn)	-39.0	8.6	5.6	-4.2
CCOC(=O)Cn1c(=NC(=O)C2CC2)sc2c(C)cc(C)cc21	-8.5	1.6	2.0	-5.5
SMILES	MOR-DOR inv ag	MOR-DOR ag	HTR5A ag	HTR5A inv ag
CCNC(=O)c1cccc(NC(=O)c2cc(C3CC3)nc3c2cnn3C(C)C)c1	3.5	-0.7	-7.6	18.5
CCOC(=O)CNC(=O)CSc1nc2nc(C)c(Br)cc2[nH]1	-9.7	2.3	12.7*	13.8
CCC1Nc2ncnc(N3CCCCC3)c2N(Cc2ccc(Br)cc2)C1=O (stereo not drawn)	20.5	-3.6	-6.1	9.2
CCn1nc(NC(=O)c2cccnc2)c2cc3cccc(C)c3nc21	-65.1	12.1	18.3*	-66.4
CCN(CC)S(=O)(=O)c1cccc(-c2n[nH]c(=S)n2C)c1	-7.0	1.4	3.6	-9.3
COc1ccc(OC)c(/C=N/NC(=O)c2cc[n+](CC(=O)c3ccccc3)cc2)c1	-7.1	1.2	-3.5	8.2
O=C1Nc2ccc(Br)cc2C1=C1CCCCC1	-4.1	0.8	-1.4	5.2
COc1cccc(C(=O)/C=C/c2ccc(N3CCCCC3)c([N+](=O)[O-])c2)c1	14.7	-2.8	1.5	10.3
O=S(=O)(c1ccc2nc(-c3ccccc3)[nH]c2c1)N1CCN(c2ccc(Cl)cc2)CC1	-22.2	4.4	10.4*	-11.0
Cc1ccc(S(=O)(=O)CCC(=O)OCC(=O)c2ccc(C)c(C)c2)cc1	9.7	-1.8	2.1	-29.4
